# Bioassay records (PubChem)
# S1P3 antag: S1P3 receptor antagonists, primary screen, cell-based | Sphingosine 1-phosphate receptor 3 (Homo sapiens), Q99500 | CHO S1P3 NFAT-BLA reporter, FRET fluorescence, antagonist mode | inhibition, % at 4.98 µM | 0.27% of 170,000 active;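 active means inhibition above the plate cutoff, the mean inhibition of test wells on that plate plus 3 SD, cut at about 28% in these data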;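 further: cells challenged with S1P at its EC80 of 0.8 µM; blue over green emission ratio from cleaved BLA substrate after 4 h stimulation; 0% = S1P-stimulated wells and 100% = unstimulated DMSO-only wells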
# Target sequence (Q99500 whole entry, looked up): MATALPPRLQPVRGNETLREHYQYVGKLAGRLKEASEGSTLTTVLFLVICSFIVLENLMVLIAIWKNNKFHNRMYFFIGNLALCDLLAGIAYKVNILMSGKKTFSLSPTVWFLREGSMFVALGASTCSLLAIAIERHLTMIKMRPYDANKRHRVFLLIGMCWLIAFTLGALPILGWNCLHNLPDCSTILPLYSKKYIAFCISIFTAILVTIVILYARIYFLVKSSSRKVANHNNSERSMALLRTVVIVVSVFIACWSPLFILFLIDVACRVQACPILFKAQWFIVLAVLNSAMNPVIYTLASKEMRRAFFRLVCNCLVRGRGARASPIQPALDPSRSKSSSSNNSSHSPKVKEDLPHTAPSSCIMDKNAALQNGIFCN
# S1P4 antag: S1P4 receptor antagonists, primary screen, cell-based; inhibition, % at 4.98 µM; AID 1510, 2009; S1P4-expressing cells, antagonist mode, reporter read-out; Sphingosine 1-phosphate receptor 4 (Homo sapiens), O95977; 0.26% of 220,000 active; in the data active means inhibition above about 29%;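 further: 0% = wells stimulated with agonist and 100% = vehicle wells without agonist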
# p97 ATPase inh: inhibitors of human p97 ATPase, primary screen, biochemical; recombinant p97 ATPase, Kinase-Glo ATP luminescence, 3 h; Transitional endoplasmic reticulum ATPase (Homo sapiens), P55072; 0.42% of 220,000 active; inhibition, % at 8 µM; in the data active means inhibition above about 15%;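 further: 0% = DMSO vehicle and 100% = wells lacking enzyme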
# SUMO HTRF inh: inhibitors of in vitro SUMOylation cascade, primary screen, biochemical, HTRF, uHTS; 0.36% of 290,000 active; inhibition, % at 35 µM; HTRF SUMOylation assay, SAE1/SAE2 + UBC9; SUMO-conjugating enzyme UBC9 (Homo sapiens), P63279; in the data active means inhibition above about 50%, passing the limit was not always enough
# Target sequence (P63279 whole entry, looked up): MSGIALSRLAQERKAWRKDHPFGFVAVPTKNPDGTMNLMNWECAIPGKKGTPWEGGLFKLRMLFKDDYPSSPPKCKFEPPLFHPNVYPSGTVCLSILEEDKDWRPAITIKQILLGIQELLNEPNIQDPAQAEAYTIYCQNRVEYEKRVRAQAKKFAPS
# DTT redox prof: compounds producing H2O2 with reducing agent – biochemical, NIH compound library profiling, artefact control for MLSCN library redox annotation, primary screen; DTT-dependent redox cycling H2O2, phenol red/HRP absorbance; 100% = 100 µM peroxide control, 0% = buffer; activation, % at 10 µM; 0.03% of 200,000 active; AID 878, 2007;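 active means activation of at least 50% relative to the plate's high and low controls in the primary single-dose screen; inactive means activation below 50%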;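 further: compound incubated with DTT at 0.8 mM final as the reducing agent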
# S1P4 agonist: S1P4 receptor agonists, primary screen, cell-based; Sphingosine 1-phosphate receptor 4 (Homo sapiens), O95977; S1P4-expressing cell line, agonist reporter assay; activation, % at 4.98 µM; 0.35% of 220,000 active; in the data active means activation above about 11%;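 further: 0% = DMSO vehicle and 100% = reference agonist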
# S1P4 ag conf: S1P4 receptor agonists, retest, confirmation, cell-based, high throughput; AID 1523, 2009; 7% of 740 active; shares compounds with S1P4 agonist; activation, % at 4.98 µM; S1P4 agonist cell-based reporter assay; in the data active means activation above about 12%;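 further: 0% = vehicle and 100% = full reference agonist response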
# S1P1 ag: S1P1 receptor agonists, human, counter-screen for S1P4 agonist project, cell-based; shares compounds with S1P4 agonist; S1P1 agonist cell-based assay, activation; activation, % at 4.98 µM; 4% of 740 active; AID 1563, 2009; in the data active means activation above about 21%;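 further: 0% = vehicle wells and 100% = reference agonist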
# S1P4 antag cf: S1P4 receptor antagonists, human, confirmation, cell-based. shares compounds with S1P4 antag. S1P4-expressing cell line, antagonist mode, reporter read-out. inhibition, % at 4.98 µM. 71% of 520 active. AID 1524, 2009; in the data active means inhibition above about 30%
# S1P1 antagonist: S1P1 receptor antagonists, human, counter-screen for S1P4 antagonist project, cell-based. shares compounds with S1P4 antag. cell-based S1P1 antagonist counterscreen, inhibition. inhibition, % at 4.98 µM. 37% of 520 active. AID 1564, 2009; in the data active means inhibition above about 40%;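 further: receptor stimulated with S1P near its EC80; 0% = agonist stimulated wells and 100% = vehicle only wells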
# An asterisk follows results filed as active; / = not tested or not shown. Hits are enriched below; roughly 1.1% of the tested compounds scored in any of these assays.
SMILES,S1P3 antag,S1P4 antag,p97 ATPase inh,SUMO HTRF inh,DTT redox prof,S1P4 agonist,S1P4 antag cf,S1P1 antagonist,others
CC(NS(=O)(=O)OCC(Cl)(Cl)Cl)c1ccccc1 (stereo not drawn),/,/,/,8,/,/,/,/,
CC1(C)C[C@H]2C=C(C=O)[C@]3(C=O)C[C@]3(C)[C@H]2C1,0,70*,11,2,0,-6,115*,118*,
Cc1cc([N+](=O)[O-])c2ccccc2[n+]1[O-],-14,79*,-3,18,/,-2,114*,112*,
Cc1c(OC(=O)N(C)C)ccc2c1O/C(=C\c1ccco1)C2=O,/,/,/,0,/,/,/,/,
O=C1/C(=C/c2cc3c(cc2Cl)OCO3)N2CCC1CC2,5,-11,4,50,0,1,/,/,
Cc1nn(Cc2ccccc2Cl)c(Cl)c1C(=O)OCC(=O)NCc1ccco1,-17,-17,-5,2,3,1,/,/,
CCC(=NCC1CCCO1)c1c(O)n(-c2ccccc2C)c(=O)[nH]c1=O (stereo not drawn),-7,6,10,14,/,93*,/,/,S1P4 ag conf=-3;S1P1 ag=-8
CNc1cc(Cl)c2nonc2c1[N+](=O)[O-],-16,74*,-1,30,0,-5,114*,21,
CN1CCN(c2ccc([N+](=O)[O-])c3no[n+]([O-])c23)CC1,-2,49*,3,55*,/,4,76*,-21,
Cc1ccc(O)c(C(=O)c2cc(C(=O)NCCC(C)C)c(=O)n(CCC(C)C)c2)c1,-4,10,0,-15,0,15*,/,/,S1P4 ag conf=-3;S1P1 ag=-11
CCNC(=O)NC(=O)C(C)OC(=O)c1c(C)nn(Cc2ccccc2Cl)c1Cl (stereo not drawn),1,-41,0,-10,0,31*,/,/,S1P4 ag conf=43*;S1P1 ag=0
COc1ccc(-c2n(-c3ccccn3)c3ccccc3[n+]2-c2ccccn2)cc1,4,33*,0,21,/,0,-14,-10,
CCn1ncc(/C=C2/CC3C4CC=C5CC(O)CCC5(C)C4CCC3(C)C2=O)c1C (stereo not drawn),/,-1,0,/,0,1,/,/,
Cc1c(C(=O)Nc2ccccc2)cc(-c2ccccc2)n1CCCN1CCOCC1,-12,34*,-2,1,/,0,3,-8,
COc1cc2c(cc1/C=C/[N+](=O)[O-])OCO2,-3,41*,-1,22,1,-1,87*,23,
C=C1[C@@H](C)[C@H]2[C@H](Cc3ccccc3)NC(=O)[C@]23OC(=O)/C=C/[C@H](O)CCC[C@@H](C)C/C=C/[C@H]3[C@@H]1O,20,44*,1,12,/,0,51*,43*,
O=C1NC(=O)N(c2ccc(Cl)cc2)C(=O)/C1=C\c1ccc(Sc2nc3ccccc3[nH]2)o1,-5,-14,1,5,0,1,/,/,
CC1CCC/C=C/C2CC(O)CC2C(O)/C=C/C(=O)O1 (stereo not drawn),/,47*,-4,10,0,0,83*,37,
COc1c2c(cc3c1OCO3)CC[N+](C)=C2,-3,-5,4,22,0,0,/,/,
O=C1/C(=C\c2ccccc2)C2OCC=C3CN4CCC56c7ccccc7N1C5C2C3CC46 (stereo not drawn),0,-11,4,1,/,0,/,/,
CN1CCN(c2ccc(S(C)(=O)=O)cc2[N+](=O)[O-])CC1,-2,-10,7,62,0,0,/,/,
COC(=O)C1CN(C#N)N(c2ccc(Cl)cc2)C12c1ccccc1-c1ccccc12 (stereo not drawn),/,66*,4,-18,0,0,121*,94*,
COc1ccc(Oc2cc(NC(=O)c3nn(C)cc3[N+](=O)[O-])cc([N+](=O)[O-])c2)cc1,/,86*,-3,-7,0,0,108*,0,
COc1ccc(CCNCc2cccn2C)cc1OC,/,/,/,-6,/,/,/,/,
CCOC(=O)c1c(-n2c(C)cc(/C=C3\C(=O)NC(=O)N(C)C3=O)c2C)sc2c1CCCC2,/,0,4,14,-8,13*,/,/,S1P4 ag conf=24*;S1P1 ag=5
SMILES,S1P3 antag,S1P4 antag,p97 ATPase inh,SUMO HTRF inh,DTT redox prof,S1P4 agonist,S1P4 antag cf,S1P1 antagonist,others
CCNC(=O)NC(=O)C(C)OC(=O)c1c(C)nn(Cc2ccccc2)c1Cl (stereo not drawn),12,-17,1,20,0,31*,/,/,S1P4 ag conf=53*;S1P1 ag=-10
CC1(C)C(C(=O)N2CCN(c3ccc(Cl)cc3)CC2)C1(C)C,/,/,/,12,/,/,/,/,
Cc1nn(Cc2ccccc2)c(Cl)c1C(=O)Nc1ccc(OC(F)(F)F)cc1,-13,-11,2,3,0,-1,/,/,
C[C@H]1CCC[C@@H](O)CCC/C=C/c2cc(O)cc(O)c2C(=O)O1,/,-11,12,-10,0,1,/,/,
CCNC(=O)[C@H]1O[C@@H](n2cnc3c(N)ncnc32)[C@H](O)[C@@H]1O,3,-6,3,5,/,7,/,/,
Cc1ccc(-c2nc3ccccc3c(=O)n2-c2ccccn2)cc1,-14,-9,0,2,0,0,/,/,
N=Cc1c(O)n(-c2ccc(C34CC5CC(CC(C5)C3)C4)cc2)c(=O)[nH]c1=O,-5,8,2,-10,0,1,/,/,
NC(=O)c1cn(C2OC(CO)C(O)C2O)c2ncnc(N)c12 (stereo not drawn),23,72*,-4,-25,-1,-6,79*,42*,
C=CCn1c(O)c(/C=N/N2CCCCC2c2cccnc2)c(=O)[nH]c1=S (stereo not drawn),-6,-14,0,-8,0,0,/,/,
